Assay outcomes deposited in PubChem BioAssay by National Center for Advancing Translational Sciences (NCATS).
In the library only some 9.3% were active in any assay of this set; here they are far more common.
Sm TGR inh = inhibitors of Schistosoma mansoni thioredoxin glutathione reductase; 360,000 tested, 3% active; Potency, µM (titrated, usually from 114 µM), for the others: at the highest dose activity change, negative = inhibition, usual class: inhibitors; purified TGR, DTNB reduction, TNB absorbance 405 nm; Q962Y6; also: potency is read from the fitted curve at half-maximal effect; nearly all actives have a fitted effect of over 60% in size
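TGR 20 nM + NADPH 100 uM (dispensed conc.), cpd preinc 15 min RT; start with NADPH (500 uM addition) then DTNB (15 mM addition). Kinetic TNB absorbance, 405 nm filter. Four-parameter Hill fit across titration.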
Vaccinia Venus = inhibitors of vaccinia virus (Venus reporter); Vaccinia virus Venus reporter expression, fluorescence; Potency, µM (doses to about 36.5 µM), inactives show at the top dose activity change, negative = inhibition, hits mostly inhibitors; 330,000 tested, 0.46% active; AID 720580; calls by dose curve; tested in A549 cells; also: potency is read from the fitted curve at half-maximal effect; nearly all actives have a fitted effect of over 30% in size
HCMV inh = inhibitors of human cytomegalovirus; HFF cells, HCMV-luciferase reporter, 72 h; active compounds read low; activity change, negative = inhibition, % at 57.5 µM; 410,000 tested, 4.5% active; in the data active = activity change below about -60%; inconclusive = no clear call, values can overlap the other calls; inactive = above about -39%
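Inhibition of viral replication was scored as loss of reporter luminescence in HFFs infected with HCMV-luciferase (MOI 1 PFU/cell) for 72 h; compounds tested at 2 doses, normalized to buffer and Salinomycin controls.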
FMDV antiviral = foot and mouth disease virus antiviral activity; FMDV antiviral cell-based qHTS; Potency, µM (top dose mostly 57.9 µM), for the others: at the highest dose activity change, negative = inhibition, actives largely listed as inhibitors; 410,000 tested, 1.2% active; calls by dose curve; tested in HEK293T cells; also: read-out not given here; potency is read from the fitted curve at half-maximal effect; nearly all actives have a fitted effect of over 45% in size
Vaccinia mCherry = inhibitors of vaccinia virus infection (mCherry reporter signal). Vaccinia virus mCherry reporter infection, fluorescence. Potency, µM (titrated, usually from 36.5 µM), for the others: top-dose activity change, negative = inhibition, actives largely listed as inhibitors. 310,000 tested, 0.63% active. AID 720579; calls by dose curve; tested in A549 cells; also: potency is read from the fitted curve at half-maximal effect; nearly all actives have a fitted effect of over 35% in size
HCV inh = blocks hepatitis C virus; Huh7.5.1 HCVcc-Cre infection, luciferase reporter, 44 h; Potency, µM (series often up to 41.8 µM), without a hit: at the top dose activity change, negative = inhibition, hits mostly inhibitors; 340,000 tested, 3.4% active; AID 651820; also: potency is read from the fitted curve at half-maximal effect
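1,000 cells/well; 4 h culture; + compound; + HCVcc-Cre (~0.5 moi); 44 h; luciferase substrate, RT 15 min; read 15 sec.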
Starred values were filed as active, the others as inactive; i = inactive; ? = inconclusive; / = no result shown; + = active, no number; [ ] = another dose, or the depositor's remark. Unless noted, calls follow the shape of the dose curve; as a rule, active = well fitted curve in the direction sought with a large enough effect; inconclusive = small, poorly fitted or top-dose-only effect, or another doubt; inactive = no such curve, though single readings can be large; an effect the other way counts as inactive or inconclusive. % is scaled to controls: 0 for no effect and ±100 for the full control effect.

SMILES | Sm TGR inh | Vaccinia Venus | HCMV inh | FMDV antiviral | Vaccinia mCherry | HCV inh
CCc1ccc(OCCCC(=O)O)c(Br)c1 | -5% | -8% | -28 | / | i | 22%
O=C(CC1S/C(=N/N=C/C=C/c2ccccc2)NC1=O)Nc1ccc(Cl)c(Cl)c1 (stereo not drawn) | -28% | -10% | 3 | -5% | -13% | -4%
CC1CCN(C(=O)COc2ccc(Nc3ccccc3)cc2)CC1 | -20% | 6% | -74* | -12% | -2% | -7%
NC(=S)N/N=C/c1ccc(OC(=O)c2cccnc2)cc1 | 4% | / | 0 | -6% | / | 7%
O=C(NCCN1CCN(S(=O)(=O)c2ccc([N+](=O)[O-])cc2)CC1)C(=O)Nc1ccccc1 | -2% | 9% | 33 | -10% | -13% | 2%
C[C@H]1CCC[C@@H](O)CCC/C=C/c2cc(O)cc(O)c2C(=O)O1 | 2% | ? | -105* | 3.5µM* | ? | /
Cc1ccc(C(=O)N(CCN(C)C)CC2CCCN(Cc3ccccc3F)C2)cc1C (stereo not drawn) | -38% | -24% | ? | -22% | -9% | 11µM*
Cc1cccc(-n2cc(C#N)c(=O)[nH]c2=O)n1 | -7% | 0% | -1 | 2% | ? | 9%
Cc1cc(C)n(-c2ccc(C(=O)Nc3ccc(S(=O)(=O)NCc4ccco4)cc3)cc2)n1 | -33% | ? | -96* | ? | ? | 3.5µM*
CCOC(=O)N1CCN(C(=O)c2ccc3c(c2)N=C(CC)c2cc(C)ccc2S3)CC1 | 5% | / | -39 | -11% | / | ?
CCc1noc(C)c1C(=O)N1CCN(S(=O)(=O)c2cc(C)ccc2C)CC1 | 5% | -15% | -15 | -7% | i | 11%
COc1ccccc1C(=O)Nc1ccc(Oc2nnc(-c3ccc(C)cc3)c3ccccc23)cc1 | -3% | -7% | -70* | -22% | -9% | ?
Cc1ccc(Nc2ccc([N+](=O)[O-])ccc2=O)cc1 | / | -5%[7.34 µM] | -25 | 34% | -27%[7.34 µM] | -15%
COC(CNC(=O)c1ccc2c(c1)nc(C)n2-c1cccc(F)c1)OC | -1% | -3% | 2 | -5% | i | 10%
CCC(C)[C@H](NC(=O)Nc1ccc(S(N)(=O)=O)cc1)C(=O)O (stereo partly drawn) | 1% | -5% | 26 | -20% | i | -3%
CCN(Cc1ccccc1)S(=O)(=O)c1ccc(C(=O)N(CCCN(C)C)c2nc3c(C)c(C)ccc3s2)cc1 | -4% | ? | -16 | -14% | 11µM* | 13µM*
COc1ccc(F)c(CN2CCOc3ccc(CN4CCCCC4CO)cc3C2)c1 (stereo not drawn) | / | -8% | / | 0% | -15% | /
O=C(Nc1nc2n(n1)C(c1ccccc1)C=C(c1ccc(Cl)cc1)N2)c1ccco1 (stereo not drawn) | 14µM* | -8% | 6 | 0% | -8% | /
Cc1ccc2c(c1)C(=O)C(=O)N2CCOc1ccccc1 | / | -13% | -73* | 13% | -16% | ?
CN1C(=O)C(CC(=O)NCCc2ccccc2)N(NC(=O)c2cccc(F)c2)C1=S (stereo not drawn) | -4% | 2% | 9 | 1% | i | 0%
CCOC(=O)c1c(C)[nH]c(C)c1S(=O)(=O)N1CCC(C(=O)NCc2ccc(C)cc2)CC1 | 5% | -15% | -5 | 8% | -18% | /
CCOc1ccc(-c2nc(Cn3ccn4nc(-c5ccc(OCC)c(Cl)c5)cc4c3=O)c(C)o2)cc1 | 6% | -8% | -15 | -21% | -11% | /
CCNS(=O)(=O)c1ccc(CCC(=O)N2CCN(c3cccc(Cl)c3)CC2)cc1 | 1% | -14% | -23 | 28µM* | -28% | ?
O=C(CSc1nc2ccccc2n1CCc1ccccc1)N1CCOCC1 | 1% | 1% | -68* | -3% | i | 16%
O=C(NCCCCNC(=O)c1c(Cl)cccc1Cl)c1c(Cl)cccc1Cl | / | -4% | 6 | -8% | -11% | 8%
SMILES | Sm TGR inh | Vaccinia Venus | HCMV inh | FMDV antiviral | Vaccinia mCherry | HCV inh
Oc1ccc(O)c2c1C1c3ccccc3C2c2ccccc21 | 5µM* | / | / | / | / | /
Cn1cc(-c2nc3cncnc3n(C3CC3)c2=O)c2ccccc21 | / | / | / | -17% | / | /
O=C1NC(=O)N(c2ccc3c(c2)OCO3)C(=O)/C1=C/c1cccs1 | ? | 20% | 99 | 28µM* | i | 26%
CC1(O)CCN2C(=O)CCc3cccc1c32 (stereo not drawn) | -19% | / | -61* | -18% | / | -11%
CC(C)(C)C(=O)Nc1sc2c(c1C#N)CCN(Cc1ccccc1)C2 | -9% | -1% | 25 | 0% | i | -11%
CC1(NC(=S)NCCCCCCNC(=S)NC2(C)CCS(=O)(=O)C2)CCS(=O)(=O)C1 (stereo not drawn) | -5% | -9% | -3 | 31% | i | 3%
O=C1c2ccccc2C(=O)c2c(O)ccc(O)c21 | / | / | / | -20% | / | /
COc1ccccc1N1CCN(C(=O)C(C)N(c2ccc(C)c(C)c2)S(C)(=O)=O)CC1 (stereo not drawn) | 0% | -23% | -15 | 35µM* | / | ?
CN(Cc1ccccc1)CC(O)COc1ccc(CNCCc2cccnc2)cc1 (stereo not drawn) | ? | / | ? | 1% | / | ?
COC(=O)C1C=C2c3cccc4[nH]cc(c34)CC2N(C)C1 (stereo not drawn) | 10µM* | / | / | / | / | /
Nc1c(C(O)(C(F)(F)F)C(F)(F)F)cc(C(O)(C(F)(F)F)C(F)(F)F)c2ccccc12 | -23% | ? | / | ? | 11µM* | ?
Cc1ccc(-n2c(=O)c3c(cnn3C)n(CC(=O)Nc3ccccc3C)c2=O)cc1 | 2% | 4% | 7 | -25% | -4% | /
CN(C(=O)C=Cc1ccccc1)c1ccccc1 | / | -4% | -101* | 36% | -21% | -14%
COc1ccc2c(CN3CCN(C(C)=O)CC3)cc(=O)oc2c1 | / | 6% | -9 | -6% | 7% | /
Cc1[nH]nc(-c2ccc(O)cc2O)c1-c1ccc(Cl)cc1 | -6% | / | -71* | ? | / | ?
Nc1ccc(Br)c2c1C(=O)c1ccccc1C2=O | 13µM* | 47% | / | 2% | 26% | 10µM*
COc1ccc(C2CC(c3ccccc3)n3nnnc3N2)cc1 (stereo not drawn) | 3% | / | -30 | 14% | / | 6%
Cc1nn(C)c(C)c1NC(=O)CCl | / | ? | -70* | -7% | ? | 6%
C=CCN(CC=C)c1nc2ccccc2nc1C(C#N)C(=O)OC(C)C (stereo not drawn) | 28µM* | 12% | -16 | 1% | / | ?
CCN(CC)S(=O)(=O)c1cccc(NC(=O)c2ccc(SC)cc2OC)c1 | -2% | -23% | ? | ? | ? | 11µM*
O=C(CC1N=C2c3ccccc3N=C(SCc3cccc(F)c3)N2C1=O)NC1CCCCC1 (stereo not drawn) | 36% | -14% | -22 | ? | -13% | /
COc1cc(-c2coc3c(C(=O)NCc4ccc(OC)c(OC)c4)cccc23)ccc1O | / | ? | -73* | 18µM* | 16µM* | /
Cc1ccc(Cl)cc1N1CCN(c2ncnc3c2nc2n3CCCC2)CC1 | -1% | ? | -17 | 28µM* | -30% | /
